This note sets out measurements from PubChem BioAssay (NCATS).

Records with an inconclusive call do not appear. Where a call stands in place of a potency, no number is given. Values without a mark were called inactive. The source made the active and inactive calls. Calls follow the shape of the dose curve; as a rule, active = well fitted cell-killing curve with a large enough effect; inconclusive = small, poorly fitted or top-dose-only effect, or effect the other way; inactive = flat fitted curve, though single readings scatter. Where a SMILES comes first, the peptide text is derived from it.

In this test the test system is HeLa. Description: Primary qHTS to identify gynecologic anti-cancer compounds using libraries of approved drugs and bioactive compounds (AID 1345084). Also: nearly all actives have a fitted effect of over 55% in size. Particulars: Gynecologic cancer cell panel viability, ATPlite luminescence, 48 h; series mostly up to 57.5 µM. Put shortly:
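Cells, 1,000 per well, plated 16 h, then exposed 48 h at 37 C to compounds. Viability by ATPlite luminescence after 15 min at room temperature.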
(In qHTS, concentration-response curves come from the screen itself.)
Regarding `OCC1OC(Oc2cc(O)cc(/C=C/c3ccc(OC4OC(CO)C(O)C(O)C4O)cc3O)c2)C(O)C(O)C1O` (centres undefined), the Potency result is “inactive”. In the case of `C[C@@H]1O[C@@H](O[C@H]2[C@H](O[C@H]3[C@H](O[C@H]4CC[C@@]5(C)C(CC[C@]6(C)C5CC=C5[C@@H]7CC(C)(C)CC(=O)[C@]7(C)CC[C@]56C)[C@@]4(C)CO)O[C@H](C(=O)O)[C@@H](O)[C@@H]3O)O[C@H](CO)[C@H](O)[C@@H]2O)[C@H](O)[C@H](O)[C@H]1O` (some centres undefined), the activity change, negative = cytotoxicity was 5.13% [at 11.6 µM]. For `CC(O)C/C=C/C=C/C(=O)OC1C=C2COC(=O)C2(O)C2(C)CCCC(C)(C)C12` (centres undefined), the Potency entry was “inactive”. `C[C@@H]1O[C@@H](O[C@H]2[C@H](O)[C@@H](O[C@@H]3O[C@H](CO)[C@H](O)[C@H](O)[C@H]3O)[C@H](O[C@H]3CC[C@@]4(C)C(CC[C@]5(C)C4CC=C4[C@@H]6CC(C)(C)CC[C@]6(C(=O)O[C@@H]6O[C@H](CO)[C@@H](O)[C@H](O)[C@H]6O)CC[C@]45C)C3(C)C)O[C@@H]2C(=O)O)[C@H](O)[C@H](O)[C@H]1O` (some centres undefined): the activity change, negative = cytotoxicity is 1.11% [at 11.6 µM]. `COc1ccnc(CCc2nc3ncccc3[nH]2)c1`: the Potency entry is “inactive”. Consider `CC(=O)O[C@@H]1[C@H](O[C@@H]2OC[C@](O)(CO)[C@H]2O)[C@@H](O[C@@H]2O[C@@H](C)[C@H](O)[C@@H](O[C@@H]3O[C@H](CO)[C@@H](O)[C@H](O)[C@H]3O)[C@H]2O)[C@H](OC(=O)[C@]23CCC(C)(C)C[C@H]2C2=CCC4[C@@]5(C)C[C@H](O)[C@H](O[C@@H]6O[C@H](C(=O)O)[C@@H](O)[C@H](O)[C@H]6O)[C@@](C)(C(=O)O)C5CC[C@@]4(C)[C@]2(C)CC3)O[C@@H]1C` (some centres undefined), for which the activity change, negative = cytotoxicity was -1.07% [at 6.55 µM]. On the same count and under the same terms, to `CC(C)CC(=O)O[C@@H]1O[C@H](CO)[C@@H](O[C@H]2O[C@H](C)[C@@H](N[C@H]3C=C(CO)[C@@H](O[C@H]4O[C@H](CO)[C@@H](O[C@H]5O[C@H](CO)[C@@H](O[C@H]6O[C@H](CO)[C@@H](O)[C@H](O)[C@H]6O)[C@H](O)[C@H]5O)[C@H](O)[C@H]4O)[C@H](O)[C@H]3O)[C@H](O)[C@H]2O)[C@H](O)[C@H]1O` belongs -0.344% [at 11.6 µM]. `NC[C@H]1CCC[C@@H](CNC(=O)[C@@H](Cc2c[nH]c3ccccc23)NC(=O)N2CCC3(C=Cc4ccccc43)CC2)C1`: the Potency entry is “inactive”. Consider `CC1CCC2(C)CCC3(C)C(=CCC4C5(C)CCC(O)C(C)(C(=O)O)C5CCC43C)C2C1C` (centres undefined), for which the Potency result was “inactive”. On to `C[C@@H]1O[C@@H](O[C@H]2[C@@H]3C=CO[C@@H](O[C@@H]4O[C@H](CO)[C@@H](O)[C@H](O)[C@H]4O)[C@@H]3[C@@]3(CO)O[C@@H]23)[C@H](O)[C@H](O)[C@H]1OC(=O)/C=C/c1ccc(O)cc1`, for which the Potency entry is “inactive”. In the case of `CC(CC12CCCN1C(=O)C1CCCN1C2=O)OC(N)=O` (centres undefined), the Potency result was “inactive”. On the same count and under the same terms, to `CC/C=C\C(O)C(O)C1=C(C)C(=O)C2(O1)C(=O)NC(OC)(C(=O)c1ccccc1)C2O` (centres undefined) belongs “inactive”; to `COc1c2cc(c(O)c1OC)CCCCC(O)CCc1ccc(O)c-2c1` (centres undefined), “inactive”. `CC1CC(=O)[C@]2(O)C(C(=O)OCCc3ccc(O)cc3)=CO[C@@H](O[C@@H]3O[C@H](CO)[C@@H](O)[C@H](O)[C@H]3O)[C@H]12` (some centres undefined): the Potency result was “inactive”. On to `COC(=O)C1=CO[C@@H](O[C@@H]2O[C@H](CO)[C@@H](O)[C@H](O)[C@H]2O)C2C1CC(O)C2C` (some centres undefined), for which the Potency entry is “inactive”. On the same count and under the same terms, to `CC(=O)OC[C@]12[C@H](OC(C)=O)[C@H](OC(=O)c3ccccc3)[C@@H]3[C@@H](OC(C)=O)[C@]1(OC3(C)C)[C@H](C)C[C@H](OC(=O)c1ccccc1)[C@@H]2OC(=O)c1ccccc1` belongs “inactive”; to `C[C@]1(C2CCCC2)Cc2cc(OCC(=O)O)c(Cl)c(Cl)c2C1=O`, “inactive”; to `CC(NC(=O)c1ccccc1N)C(=O)O` (centres undefined), “inactive”.

In the case of `O=C(Nc1ccn(Cc2c(F)cccc2C(F)(F)F)n1)c1c(F)cccc1F`, the activity change, negative = cytotoxicity was 13% [at 11.6 µM]. Consider `O=C(OC(C(F)(F)F)C(F)(F)F)N1CCN(Cc2cccc(Oc3ccccc3)c2)CC1`, for which the Potency entry is “inactive”. As to `C[C@H]1CC[C@@]2(OC1)O[C@H]1CC3C4CC[C@H]5C[C@@H](O)CC[C@]5(C)C4CC(=O)[C@]3(C)[C@H]1[C@@H]2C` (some centres undefined), the Potency entry was “inactive”. Take `Cc1oc(S(=O)(=O)N2CCCCC2)cc1NC(=O)Nc1ccccc1`: the Potency result was “inactive”. On to `CCC(C)/C=C(C)/C=C/C1=CC2=C(Cl)C(=O)C(C)(OC(C)=O)C(=O)C2=CN1C(CC(=O)O)C(=O)O` (centres undefined), for which the Potency entry was “inactive”.

On to `CC(C)[C@](O)(c1ccc2cc(OC(F)F)c(OC(F)F)cc2c1)c1cn[nH]n1`, for which the Potency result is “inactive”.

For the compound `COc1cc(C(=O)OC[C@H]2O[C@@H](OC(C)(C)C(=O)O)[C@H](O)[C@@H](O)[C@@H]2O)cc(OC)c1O`, the Potency result is “inactive”. Same read-out and setting: to `COc1cc(C(C)=O)ccc1O[C@@H]1O[C@H](CO)[C@@H](O)[C@H](O)[C@H]1O` belongs “inactive”; to `CC1(C)C(=O)CCC2(C)C1C(O)C=C1COC(=O)C12O` (centres undefined), “inactive”. In the case of `COc1cc(/C=C/c2ccccc2)c(C(=O)O)c(O)c1CC=C(C)C`, the Potency result was “inactive”. As to `CCC(C)C(C(=O)O)N1Cc2c(OCC=C(C)C)c(C)c(OC)c(C(=O)O)c2C1=O` (centres undefined), the Potency entry is “inactive”. For the compound `COC(=O)C1=CO[C@@H](O[C@@H]2O[C@H](CO)[C@@H](O)[C@H](O)[C@H]2O)[C@@H]2[C@@H](CO)[C@@H](O)C(O)[C@H]12` (some centres undefined), the Potency entry is “inactive”. In the case of `CC(C)C[C@H](NC(=O)[C@@H]1O[C@H]1C(=O)O)C(=O)NCCCCN=C(N)N`, the Potency entry was “inactive”.

With `C[C@@H]1O[C@@H](OC[C@H]2O[C@@H](OCc3ccccc3)[C@H](O)[C@@H](O)[C@@H]2O)[C@H](O)[C@H](O)[C@H]1O`, the Potency result was “inactive”.

On to `CNC(=O)c1ccc2c(c1)CCO[C@H]2CCN1CCN(c2ccc(C(N)=O)cc2)CC1`, for which the Potency result is “inactive”. Consider `COC(=O)C1=COC(OC2OC(CO)C(O)C(O)C2O)C2C(COC(=O)/C=C/c3ccc(O)c(O)c3)C(O)C(O)C12` (centres undefined), for which the Potency result is “inactive”. On the same count and under the same terms, to `CC(C)C1NC(=O)CNC(=O)C2CCCN2C(=O)C(Cc2c[nH]c3ccccc23)NC(=O)CNC(=O)C(Cc2ccc(O)cc2)NC(=O)CNC1=O` (centres undefined) (cyclo(GVGYGWP); configuration not given here) belongs “inactive”; to `CC(C)c1ccc2c(c1)C(=O)CC1C(C)(C(=O)O)CCCC21C` (centres undefined), “inactive”. On to `C=C1CCC2(C(=O)OC3OC(CO)C(O)C(O)C3O)CCC3(C)C(=CCC4C5(C)CCC(OC6OC(CO)C(OC7OC(C)C(O)C(O)C7O)C(OC7OCC(O)C(O)C7O)C6O)C(C)(C)C5CCC43C)C2C1` (centres undefined), for which the activity change, negative = cytotoxicity is 11.1% [at 11.6 µM].

For `C=C1CC2C(C)(CCC(=O)O)C(C(C)(C)O)CCC2(C)C2(C(=O)OC)C(=O)C(C)(O)C(=O)C12C` (centres undefined), the Potency result was “inactive”. Turning to `COc1ccc(-n2c(SCC#N)nc3sc4c(c3c2=O)CCCC4)cc1`, the Potency entry was “inactive”.
